In PubChem BioAssay (Tox21):
Values joined by “and” are separate entries in the source; they are usually repeats but may differ in a detail not shown here. Equal values may be shown once. Results filed as inconclusive are left out. Entries that show only a call come without a potency. Values without a mark were called inactive. Active and inactive are the calls of the source. Calls come from the whole dose curve; as a rule, active = well fitted curve in the direction sought with a large enough effect in the repeat runs; inconclusive = weak or mixed curves; inactive = no such curve, though single readings can be large; an effect the other way counts as inactive or inconclusive.

How the values were obtained:
[1] = biological target: Cytochrome P450 2C9 (Homo sapiens) (UniProt P11712); test: Cytochrome P450 Family 2 Subfamily C Member 9 (CYP2C9) small molecule antagonists: luciferase reporter qHTS assay (AID 1671198)
Method in brief: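 P450-Glo proluciferin substrate with CYP2C9 enzyme; 10 min RT preincubation, then NADPH regeneration 1 h at 37C; luciferin detection reagent 20 min RT, luminescence in relative luminescence units.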

[2] = biological target: Cytochrome P450 1A2 (Homo sapiens) (UniProt P05177); test: Cytochrome P450 Family 1 Subfamily A Member 2 (CYP1A2) small molecule antagonists: luciferase reporter qHTS assay (AID 1671199)
Method in brief: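 Luminescence readout (relative luminescence units) after luciferin detection reagent, 20 min RT. Preceded by 1 h room-temperature CYP1A2 reaction with NADPH regeneration solution following 10 min compound preincubation with enzyme and proluciferin substrate. Furafylline positive control.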

[3] = biological target: Voltage-gated inwardly rectifying potassium channel KCNH2 (Homo sapiens) (UniProt Q12809); test: Human Ether-a-go-go-Related Gene (hERG) channel small molecule antagonists: fluorescence cell-based qHTS assay (AID 1671200)
Method in brief: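 Fluorescence at 540 nm emission (480 nm excitation) was recorded kinetically for 2 min at 1-second intervals once the thallium-containing stimulus reached cells previously loaded with FluxOR II dye.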

[4] = biological target: Cytochrome P450 3A4 (Homo sapiens) (UniProt P08684); test: Cytochrome P450 Family 3 Subfamily A Member 4 (CYP3A4) small molecule antagonists: luciferase reporter qHTS assay (AID 1671201)
Method in brief: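 qHTS, 1536-well. CYP3A4 + proluciferin substrate, cpd 10 min RT → NADPH regen 1 h RT → detection reagent 20 min → luminescence (RLU). Ketoconazole positive control.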
Note: nearly all actives have a fitted effect of over 50% in size.
Potency is the fitted concentration of half-maximal effect.

Cytochrome P450 2C9 (Homo sapiens), sequence (P11712 whole entry, looked up): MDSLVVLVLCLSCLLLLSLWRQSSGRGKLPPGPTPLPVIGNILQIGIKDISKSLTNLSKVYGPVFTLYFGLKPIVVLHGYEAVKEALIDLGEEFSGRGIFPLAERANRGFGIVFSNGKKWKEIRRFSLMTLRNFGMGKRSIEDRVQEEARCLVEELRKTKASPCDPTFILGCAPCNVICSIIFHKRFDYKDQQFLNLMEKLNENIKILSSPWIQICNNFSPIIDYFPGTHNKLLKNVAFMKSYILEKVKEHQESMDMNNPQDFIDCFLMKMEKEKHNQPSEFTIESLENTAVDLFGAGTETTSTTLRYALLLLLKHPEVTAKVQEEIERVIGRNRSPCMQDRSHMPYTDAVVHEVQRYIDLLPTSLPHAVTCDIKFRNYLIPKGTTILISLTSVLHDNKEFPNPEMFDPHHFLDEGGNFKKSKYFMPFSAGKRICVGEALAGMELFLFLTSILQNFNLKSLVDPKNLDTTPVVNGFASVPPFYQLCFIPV
Cytochrome P450 3A4 (Homo sapiens), sequence (P08684 whole entry, looked up): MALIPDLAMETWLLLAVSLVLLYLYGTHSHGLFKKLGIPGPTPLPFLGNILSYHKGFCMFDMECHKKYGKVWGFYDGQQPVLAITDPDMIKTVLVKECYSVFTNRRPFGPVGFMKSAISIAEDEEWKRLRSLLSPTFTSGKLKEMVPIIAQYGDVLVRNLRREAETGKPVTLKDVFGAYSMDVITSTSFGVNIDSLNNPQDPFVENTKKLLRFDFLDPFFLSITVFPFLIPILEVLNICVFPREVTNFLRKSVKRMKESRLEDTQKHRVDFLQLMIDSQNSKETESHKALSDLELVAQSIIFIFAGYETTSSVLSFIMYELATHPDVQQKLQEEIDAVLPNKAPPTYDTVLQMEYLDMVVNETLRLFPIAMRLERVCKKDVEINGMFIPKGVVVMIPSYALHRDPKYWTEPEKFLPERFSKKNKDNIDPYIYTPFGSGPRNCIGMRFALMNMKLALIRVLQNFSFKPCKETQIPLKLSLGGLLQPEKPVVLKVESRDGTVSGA
Cytochrome P450 1A2 (Homo sapiens), sequence (P05177 whole entry, looked up): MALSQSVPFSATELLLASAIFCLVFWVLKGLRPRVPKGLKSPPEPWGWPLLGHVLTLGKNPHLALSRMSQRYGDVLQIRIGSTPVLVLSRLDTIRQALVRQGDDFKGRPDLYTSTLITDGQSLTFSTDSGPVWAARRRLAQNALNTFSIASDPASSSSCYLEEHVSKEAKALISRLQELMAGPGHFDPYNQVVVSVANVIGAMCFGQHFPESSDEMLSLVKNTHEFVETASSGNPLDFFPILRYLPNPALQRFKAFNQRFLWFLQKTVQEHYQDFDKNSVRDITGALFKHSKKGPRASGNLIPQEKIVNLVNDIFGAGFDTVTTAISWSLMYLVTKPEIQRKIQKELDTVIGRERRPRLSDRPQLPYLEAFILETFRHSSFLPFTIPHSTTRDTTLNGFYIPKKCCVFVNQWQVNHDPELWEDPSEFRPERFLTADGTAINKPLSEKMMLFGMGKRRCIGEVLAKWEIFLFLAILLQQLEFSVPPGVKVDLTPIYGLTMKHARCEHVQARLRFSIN
Voltage-gated inwardly rectifying potassium channel KCNH2 (Homo sapiens), sequence (Q12809 whole entry, looked up): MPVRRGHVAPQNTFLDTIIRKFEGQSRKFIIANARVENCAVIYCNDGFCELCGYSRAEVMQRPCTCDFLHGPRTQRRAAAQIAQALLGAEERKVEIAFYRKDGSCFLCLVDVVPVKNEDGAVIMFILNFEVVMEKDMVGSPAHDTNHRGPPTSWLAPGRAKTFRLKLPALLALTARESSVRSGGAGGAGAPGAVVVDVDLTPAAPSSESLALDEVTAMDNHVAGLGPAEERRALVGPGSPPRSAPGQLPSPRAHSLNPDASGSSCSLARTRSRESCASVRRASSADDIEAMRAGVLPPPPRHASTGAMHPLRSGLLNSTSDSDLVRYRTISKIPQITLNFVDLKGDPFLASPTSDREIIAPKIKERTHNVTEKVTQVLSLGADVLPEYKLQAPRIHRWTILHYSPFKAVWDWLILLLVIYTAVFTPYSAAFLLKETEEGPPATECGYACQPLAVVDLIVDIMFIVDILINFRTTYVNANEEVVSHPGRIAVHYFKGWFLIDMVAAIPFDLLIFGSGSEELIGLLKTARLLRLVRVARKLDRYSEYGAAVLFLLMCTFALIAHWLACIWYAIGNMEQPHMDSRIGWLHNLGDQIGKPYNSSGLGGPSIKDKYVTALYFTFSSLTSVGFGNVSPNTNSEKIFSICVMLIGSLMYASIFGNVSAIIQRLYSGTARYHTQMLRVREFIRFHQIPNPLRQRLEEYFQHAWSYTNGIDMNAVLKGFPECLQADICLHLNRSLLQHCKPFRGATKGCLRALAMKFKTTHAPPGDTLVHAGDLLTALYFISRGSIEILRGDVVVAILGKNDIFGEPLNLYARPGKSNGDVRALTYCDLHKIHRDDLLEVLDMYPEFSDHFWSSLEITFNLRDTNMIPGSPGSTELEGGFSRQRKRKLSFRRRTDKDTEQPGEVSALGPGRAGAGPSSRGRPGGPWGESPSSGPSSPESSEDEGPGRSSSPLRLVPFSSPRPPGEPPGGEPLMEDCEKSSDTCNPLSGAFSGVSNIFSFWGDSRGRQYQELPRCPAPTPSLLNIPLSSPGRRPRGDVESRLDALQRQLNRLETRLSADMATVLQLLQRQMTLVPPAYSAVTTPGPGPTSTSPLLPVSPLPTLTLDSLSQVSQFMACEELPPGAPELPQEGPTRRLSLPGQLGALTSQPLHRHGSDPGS

SMILES: O=C1[C@@H]2[C@H]3CC[C@H](C3)[C@@H]2C(=O)N1CCCCN1CCN(c2ncccn2)CC1
- Potency [1]: inactive
- Potency [2]: inactive
- Potency [3]: inactive

SMILES: O=C(C(=O)c1ccco1)c1ccco1
- Potency [1]: inactive
- Potency [2]: 35.9 µM (active)
- Potency [3]: inactive

SMILES: Cc1ccc2c(c1[N+](=O)[O-])C(=O)c1ccccc1C2=O
- Potency [1]: inactive
- Potency [2]: 4.93 µM (active)
- Potency [3]: inactive
- Potency [4]: 15.6 µM (active)

SMILES: COc1ccc2nc(S(=O)Cc3ncc(C)c(OC)c3C)[nH]c2c1 (stereo unspecified)
- Potency [1]: 31.3 µM (active) and 13.8 µM (active)
- Potency [2]: 8.83 µM (active) and 15.5 µM (active)

SMILES: CC(C)(O)c1coc(S(=O)(=O)NC(=O)Nc2c3c(cc4c2CCC4)CCC3)c1
- Potency [1]: 25.2 µM (active)
- Potency [2]: 17.8 µM (active)
- Potency [3]: inactive
- Potency [4]: 22.4 µM (active)

SMILES: O=C(O)c1cccc(C[C@@H]2COc3ccc(OCc4nc5cc(F)ccc5s4)cc3[C@@H]2O)c1
- Potency [1]: 40 µM (active)
- Potency [2]: 31.8 µM (active)
- Potency [4]: inactive

SMILES: CCC(CO)(CO)[N+](=O)[O-]
- Potency [1]: inactive
- Potency [2]: inactive
- Potency [4]: inactive

SMILES: O=C1c2ccccc2C(=O)c2c(O)ccc(O)c21
- Potency [1]: inactive
- Potency [2]: 3.17 µM (active)
- Potency [4]: inactive

SMILES: CCC(CO)(CO)CO
- Potency [1]: inactive
- Potency [2]: inactive
- Potency [3]: inactive
- Potency [4]: inactive

SMILES: CC(=O)OCC(C)C
- Potency [1]: inactive
- Potency [2]: inactive
- Potency [3]: inactive
- Potency [4]: inactive

SMILES: CNC1CCCN(c2c(F)cc3c(=O)c(C(=O)O)cn(C4CC4)c3c2OC)C1 (stereo unspecified)
- Potency [1]: inactive
- Potency [2]: inactive
- Potency [4]: inactive

SMILES: CN=C(N)NC(=O)Nc1c(C)cccc1C
- Potency [1]: inactive
- Potency [2]: inactive
- Potency [3]: inactive
- Potency [4]: inactive

SMILES: ClC1=C(Cl)C1(Cl)Cl
- Potency [1]: inactive
- Potency [2]: inactive
- Potency [4]: inactive

SMILES: O=C(O)CO
- Potency [1]: inactive
- Potency [2]: inactive
- Potency [3]: inactive
- Potency [4]: inactive

SMILES: O=C(O)/C=C/c1ccc(O)c(O)c1
- Potency [1]: inactive
- Potency [2]: inactive
- Potency [3]: inactive
- Potency [4]: inactive

SMILES: COC(OC)OC
- Potency [1]: inactive
- Potency [2]: inactive
- Potency [4]: inactive

SMILES: CCCCCCCCCCCCCCCC(=O)OCC
- Potency [1]: inactive
- Potency [2]: inactive
- Potency [3]: inactive
- Potency [4]: inactive

SMILES: CCN(CC)CCNC(=O)c1cc(Cl)c(N)cc1OC
- Potency [1]: inactive
- Potency [2]: inactive
- Potency [3]: inactive
- Potency [4]: inactive

SMILES: O=C(Oc1ccccc1)c1ccc2ccccc2c1O
- Potency [1]: 12.6 µM (active)
- Potency [2]: 5.64 µM (active)
- Potency [4]: inactive

SMILES: COc1ccc(CCN(C)CCCN2CCc3cc(OC)c(OC)cc3CC2=O)cc1OC
- Potency [1]: inactive
- Potency [2]: inactive
- Potency [4]: inactive

SMILES: CC(C)c1ccc(C(=O)N=C(N)N)cc1S(C)(=O)=O
- Potency [1]: inactive
- Potency [2]: 44.4 µM (active)
- Potency [4]: inactive

SMILES: CCOC(=O)N1CCC(Nc2ccc(Cl)cc2N)CC1
- Potency [1]: 8.71 µM (active)
- Potency [2]: inactive
- Potency [3]: inactive
- Potency [4]: inactive

SMILES: CC(C)COC(=O)c1ccc(O)cc1
- Potency [1]: 25.2 µM (active)
- Potency [2]: 2.82 µM (active)
- Potency [4]: inactive

SMILES: O=C(CCS)OCC(COC(=O)CCS)(COC(=O)CCS)COC(=O)CCS
- Potency [1]: 15.9 µM (active)
- Potency [2]: inactive
- Potency [3]: 38.9 µM (active)
- Potency [4]: 5.64 µM (active)

SMILES: C=C(C)C(=O)OCCC(F)(F)C(F)(F)C(F)(F)C(F)(F)C(F)(F)C(F)(F)F
- Potency [1]: inactive
- Potency [2]: inactive
- Potency [3]: inactive
- Potency [4]: inactive

SMILES: Cc1cccc2sc(N)nc12
- Potency [1]: inactive
- Potency [2]: 18.1 µM (active)
- Potency [3]: inactive
- Potency [4]: inactive

SMILES: c1ccc(CCCc2ccncc2)cc1
- Potency [1]: 2 µM (active)
- Potency [2]: 1.42 µM (active)
- Potency [4]: 0.448 µM (active)

SMILES: Nc1c(Cl)cc(Cl)cc1[N+](=O)[O-]
- Potency [1]: inactive
- Potency [2]: 5.64 µM (active)
- Potency [4]: inactive

SMILES: O=C(c1ccccc1)c1ccc(O)cc1
- Potency [1]: inactive
- Potency [2]: 32.1 µM (active)
- Potency [3]: inactive
- Potency [4]: inactive

SMILES: CC(C)C1CCC(C(=O)N[C@H](Cc2ccccc2)C(=O)O)CC1 (stereo partly specified)
- Potency [1]: 11 µM (active)
- Potency [2]: inactive
- Potency [4]: inactive

SMILES: O=C(NC(Cc1cc(=O)[nH]c2ccccc12)C(=O)O)c1ccc(Cl)cc1 (stereo unspecified)
- Potency [1]: inactive
- Potency [2]: inactive
- Potency [4]: inactive

SMILES: COC(=O)c1sccc1S(N)(=O)=O
- Potency [1]: inactive
- Potency [2]: inactive
- Potency [3]: inactive
- Potency [4]: inactive

SMILES: O=C1CC[C@@H](C(=O)O)N1
- Potency [1]: inactive
- Potency [2]: inactive
- Potency [3]: inactive
- Potency [4]: inactive

SMILES: Cc1cc(CCC(=O)OCCOCCOCCOC(=O)CCc2cc(C)c(O)c(C(C)(C)C)c2)cc(C(C)(C)C)c1O
- Potency [1]: 0.617 µM (active)
- Potency [2]: inactive
- Potency [3]: inactive
- Potency [4]: 2.46 µM (active)

SMILES: CCN(Cc1cccc(S(=O)(=O)O)c1)c1ccc(C(=C2C=CC(=[N+](CC)Cc3cccc(S(=O)(=O)O)c3)C=C2)c2ccccc2S(=O)(=O)[O-])cc1
- Potency [1]: 11.3 µM (active)
- Potency [2]: 17.9 µM (active)
- Potency [4]: 14.2 µM (active)
